# Source: ChEMBL document CHEMBL4513216, “Probing the Open Global Health Chemical Diversity Library for Multistage-Active Starting Points for Next-Generation Antimalarials” (ACS Infect Dis, 2020)
# Among all 69,000 compounds or so, about 8,600 (12%) showed an effect of 50% or more. The sample as a whole holds a higher share of strong results than the screen did.
# System: Plasmodium berghei
# Assay: Screen against P. berghei liver stage (PbLuc), transformed with Luciferase, at 10uM
# Assay type: functional, HepG2
# Conditions: tested at 10 uM
row,Structure (SMILES),INHIBITION [%]
1,Cc1ccc(NC(=O)N2CCCC(O)C2)c(Br)c1 (stereo not drawn),-86.5
2,COC1CCN(CC(=O)NCc2ccc(OCC(N)=O)cc2)CC1,2.45
3,CC(=O)c1cccc(OCCCC(=O)N(C)CCc2ccncc2)c1,-8.19
4,CC(=O)N1CCC(Cc2cnc(-c3c(C)nn(C)c3C)cn2)CC1,-26.2
5,CC(=O)N1CCOC(c2c(C(=O)O)sc3ccccc23)C1 (stereo not drawn),-9.51
6,COc1cc(NCCCSc2nnc(C)s2)ncn1,42.1
7,COc1ccccc1CNC(=O)C[S+]([O-])Cc1cc(C)on1 (stereo not drawn),-9.19
8,COCCS(=O)(=O)Nc1ccc(-n2cncn2)c(F)c1,56.5
9,Cc1ncsc1C(=O)Nc1cccc(OCC(F)F)n1,17.4
10,CN(Cc1cccnc1)[C@@H]1CN(Cc2nccn2C)[C@@H]2CCCO[C@H]12,-27
11,Cc1nc(C)n(C2CCCN(C(=O)c3sccc3C)C2)n1 (stereo not drawn),-19.6
12,Cc1cc(C(=O)Nc2ccc3oc(=O)n(CCN(C)C)c3c2)c(C)o1,69.7
13,COc1ccccc1-n1cc(CN2CCN(C)[C@@H]3CS(=O)(=O)C[C@@H]32)cn1,50.1
14,Cn1nc(CNC(=O)c2ccc(OC(F)(F)F)cc2)c2c1CCOC2,-6.42
15,Cc1noc(C)c1CNCc1nn(-c2ccccc2)c2c1CCC2,-0.159
16,COc1cc(C)c(CN2CCC3(CC2)[C@H](O)C[C@@H]3OCCN)cc1C,23.3
17,Cc1nc2cc(=O)[nH]n2c(C)c1CC(=O)Nc1cnn(C)c1,15
18,CN1[C@H](CO)C[C@H](CNCc2ccc(CO)o2)[C@@H]1c1ccccc1F,28.7
19,CN1C2(CCN(Cc3ccc(F)cc3)C2)c2ccccc2S1(=O)=O (stereo not drawn),16.9
20,CC(C)CC(=O)N1CCCC1c1nccnc1Nc1ncccn1 (stereo not drawn),32.3
21,CC[C@@H](CO)Nc1nccc(-c2cnc3sc(C)cn3c2=O)n1,11.5
22,CN(C)C(=O)Cn1cc(C(=O)NCCc2ccc(C(F)(F)F)cc2)nn1,-25.9

row,Structure (SMILES),INHIBITION [%]
1,CN1CCCC1c1ccnc(-c2ccccc2)n1 (stereo not drawn),-24.4
2,COCCN1CCN(Cc2ccc(OCc3nccn3C)cc2)CC1,-3.7
3,Cc1noc(C)c1CN1CCO[C@H]2[C@H](Oc3ncccc3F)CC[C@@H]21,34.4
4,CC(C)C[C@H](NC(=O)N1CCC(Cc2ccccc2)CC1)C(=O)O,43.4
5,COCCOc1cccc(C(=O)N2CCCC(n3ccnc3C)C2)c1 (stereo not drawn),44.3
6,CCNS(=O)(=O)c1ccc(C)c(C(=O)N(C)Cc2ccccc2C)c1,67.3
7,Cc1cc(CC(C)NC(=O)Cc2cc(F)ccc2C)[nH]n1 (stereo not drawn),73
8,N#Cc1ccc(NC(=O)C2CSCN2)cc1 (stereo not drawn),39
9,Cc1ccc(CN(CCCn2ccnc2)Cc2c[nH]nc2C(C)(C)C)s1,70.1
10,CCNC(=O)[C@@H]1C[C@@H](NC(=O)c2ccc(C)s2)CN1Cc1ccccn1,18.9
11,CCc1noc(CS(=O)(=O)CC(=O)N2c3ccccc3CC2C)n1 (stereo not drawn),-21
12,CC(C)CCn1ccc(NC(=O)N2CCCC2CN2CCOCC2)n1 (stereo not drawn),-0.551
13,Cc1nnc2n1CCN(Cc1ccc3c(c1)OCCO3)C2,33.8
14,O=C(Cn1cc(-c2ccccc2)cn1)NC(C1CC1)C1CC1,34.7
15,CCc1nccn1C1CCCN(C(=O)C2=NN(C)C(=O)CC2)C1 (stereo not drawn),53
16,Cc1ccc(OCCC(=O)NC(C)c2ccncc2)cc1 (stereo not drawn),41.6
17,CN(C)C(=O)CN1C(=O)CCC12CCN(Cc1cccn1C)CC2,33.2
18,CCc1cc(CNC(=O)C2CCCN(C(=O)NCC(C)C)C2)[nH]n1 (stereo not drawn),22.5
19,CCCN1CCN(C(=O)CCn2nc(C(F)(F)F)c(Br)c2C)CC1,6.67
20,COc1ccc(C)cc1CN(Cc1ncc(C)o1)C1CCN(C)C1 (stereo not drawn),23.7
21,COc1cc2c(cc1C1CC(=O)NCc3nc(N(C)C)sc31)CCC2 (stereo not drawn),27.6
22,CCS(=O)(=O)N1CCC(NC(=O)c2cc3ccccc3cc2O)CC1,80.55

row,Structure (SMILES),INHIBITION [%]
1,CC(C)NC(=O)CNC(=O)N1CCc2c([nH]c3ccc(Cl)cc23)C1,-22.9
2,COc1ccc(-n2ccc(C(=O)NCCN3CCCCC3)n2)cc1,40.2
3,Cc1ncnc(NC(CC(C)(C)C)c2cccnc2)c1C (stereo not drawn),40.3
4,CN(Cc1nnc(C2CC2)n1C)S(=O)(=O)c1ccc(F)c(C#N)c1,-6.46
5,NC(=O)C1CCN(C(=O)c2cc(S(=O)(=O)N3CCCCC3)cs2)CC1,56.3
6,CCN(CC(=O)NC(C)C)C(=O)c1ccc(-c2ccsc2)nc1C,47
7,Cc1cnc(C(=O)N2CCc3ncnc(-c4cnn(C)c4)c3CC2)cn1,-3.33
8,O=C(NCC1(N2CCOCC2)CCSC1)Nc1ccncc1 (stereo not drawn),18.6
9,Cc1n[nH]c(C)c1CCC(=O)N1CCc2c(nc[nH]c2=O)C1,10.7
10,O=C(C1=CCCC1)N1C[C@@H]2COC[C@]2(COc2cccnc2)C1,33
11,CC(=O)N1CCCC(c2ncncc2-c2ccncc2)C1 (stereo not drawn),26.8
12,CCN(CCCNCc1c(C)nn(C)c1N(C)C)S(C)(=O)=O,0.58
13,CCNC(=O)C1CCN(c2cc(-c3ccccc3)nc3ccnn23)C1 (stereo not drawn),33
14,c1cc(CN2CCCN(c3ccc4cc[nH]c4n3)CC2)ccn1,54.4
15,c1ccc(COC[C@@]23CCC[C@@H]2CN(Cc2ccccn2)C3)nc1,-7.94
16,CCOC(=O)C1(Cc2ccccc2)CCCN(Cc2nccn2CC)C1 (stereo not drawn),35.4
17,CC(C)NC(=O)C1CN(C(=O)Nc2cccc(F)c2)CC12CCOCC2 (stereo not drawn),17.1
18,COc1ccc(C(=O)N2CCOc3ccncc32)cc1,60
19,CS(=O)(=O)NC1CCCN(C(=O)c2cccnc2)C1 (stereo not drawn),-16
20,O=C(c1ccco1)N1CCCC12CCN(c1ncccn1)CC2,-72.6
21,CS(=O)(=O)NCC1CCCN(C(=O)Nc2cccnc2N2CCCC2)C1 (stereo not drawn),-8.69
22,CCc1nc(C2CCCN2CCC(=O)N2CCc3ccccc32)no1 (stereo not drawn),46.2

row,Structure (SMILES),INHIBITION [%]
1,COc1c(C)cnc(CN2CCOC(Cn3nc(C)cc3C)C2)c1C (stereo not drawn),-21.7
2,Cc1noc([C@@]23CCO[C@@H]2CCN(C(=O)c2cc(C)c(C)s2)C3)n1,57.1
3,CCc1nnc(CN2CCN(C(C)=O)CC2)o1,9.65
4,CC(C(=O)NCc1cn2cc(Br)ccc2n1)S(C)(=O)=O (stereo not drawn),40.6
5,CO[C@@H]1CCN(Cc2cccs2)[C@H]1Cc1ccncc1,62.5
6,Cc1nc2n(n1)CC(NCc1cnn(-c3ccccc3)n1)CC2 (stereo not drawn),-39.4
7,CNC(=O)c1ccc(C2CN(CC(=O)N(C)C)CCO2)nc1 (stereo not drawn),-3.94
8,CS(=O)(=O)N1CCOCC2(CN(Cc3ccco3)CCO2)C1 (stereo not drawn),3.47
9,CCCC(C(=O)NCCc1nc(C)cs1)N(C)C (stereo not drawn),26
10,COc1ccc(S(=O)(=O)Nc2cccnc2-n2cncn2)cc1C,1.56
11,Cc1ccc(S(=O)(=O)NC[C@H]2OC[C@@H](NCc3ccncc3)[C@@H]2O)cc1,53.2
12,CN(Cc1ccco1)C1COC2(CCN(Cc3nccs3)CC2)C1 (stereo not drawn),28.3
13,Cc1cnc2[nH]c(C(F)(F)F)c(CN3CCCC(CO)C3)c2c1 (stereo not drawn),50.8
14,COC(=O)c1cccc(CNC(=O)c2cc(C(C)C)n(C)n2)c1,-55.1
15,Cc1cnn(CCNCc2nnc(C3CC3)o2)c1,21.2
16,CC(C)N(CCC#N)C(=O)c1cnc(-c2ccc3c(c2)OCO3)s1,-73.9
17,CN1C(=O)C(c2cccnc2)CC12CCN(CCO)CC2 (stereo not drawn),-7.24
18,CCOc1cccc(C2CC(=O)NCc3nc(N4CCCC4)sc32)c1 (stereo not drawn),56.5
19,CC(C)CN1CC2(CCN(C(=O)c3cn4cccnc4n3)CC2)CC1=O,-13.6
20,Cc1ccc(F)c(NS(=O)(=O)c2cc3c(c(C(=O)O)c2)OCCO3)c1,14.1
21,N#Cc1ccc(N2CCC3(CC2)CC(OCc2cccnc2)CO3)cc1 (stereo not drawn),58.5
22,COCCN1CCCC(Cc2ccc(N3CCOCC3)nn2)C1 (stereo not drawn),-0.902

row,Structure (SMILES),INHIBITION [%]
1,CN(Cc1ccccc1O)CC1CCCN(CCc2ccc(Cl)cc2)C1 (stereo not drawn),5.36
2,CCCS(=O)(=O)N1CCOCC2(CCN(c3ccccn3)C2)C1 (stereo not drawn),20.5
3,CCc1noc(C2CCCCN2C(=O)c2ccc(C)o2)n1 (stereo not drawn),45.8
4,CCSCCC(=O)Nc1ncn(Cc2cccnc2)n1,-11.1
5,Cc1noc2nc(C3CCN(Cc4ccncc4)CC3)cc(C(F)F)c12,44.9
6,O=C(NCC1(O)CCOCC1)c1ccc(F)cc1,54.8
7,Cc1ccc2c(n1)N(C)CCN(C(=O)NC1CC1)C2,1.28
8,CCN(CC)S(=O)(=O)CC(=O)N1CCc2ccc(Cl)cc21,26.8
9,CCSCCC(=O)NCCn1nc2ccccn2c1=O,37.7
10,Cc1cnc(NC(=O)c2csc(NC3CCCC3)n2)s1,89.6
11,O=C1CC2(CCN(C(=O)c3ccccn3)CC2)Oc2c(Cl)cc(Cl)cc21,4.57
12,CCCOc1ccc2c(c1)OCC(CNC1CCc3ncnn3C1)=C2 (stereo not drawn),42.1
13,CC(=O)NCCNC(=O)c1ccc(C)c(-n2cccc2)c1,10.7
14,CCN(Cc1noc(C(C)(C)C)n1)Cc1ccc(C#N)cc1F,28
15,Cc1cc(NC(=O)C(C)Cn2cncn2)no1 (stereo not drawn),-1.445
16,Cc1nc(N2CCC(O)(c3ccccc3)CC2)c2c(C)nn(C)c2n1,28.4
17,CNC(=O)[C@@]12CCO[C@@H]1CCN(S(=O)(=O)c1ccccc1)C2,42.7
18,Cc1ncccc1NC(=O)[C@@H]1CC[C@@H]2[C@@H](CCN2Cc2cnn(C)c2)O1,0.734
19,CN(C)c1cc(C(F)(F)F)cc(-c2ccc(C(=O)O)cc2)n1,26.9
20,CCCc1ccc(C(=O)N2Cc3c(Cn4ccnc4)nn(C)c3C2)cc1,78.8
